From PubChem BioAssay AID1794842 (National Center for Advancing Translational Sciences (NCATS), 2023)
Fewer than 10 of roughly 2,800 compounds were called active. The call rests on the fitted dose curve; in most records, active means well fitted curve in the direction sought with a large enough effect; inconclusive means small, poorly fitted or top-dose-only effect, or another doubt; inactive means no such curve, though single readings can be large or run the other way. These entries were drawn from the full list.

The compounds below were run against Metallo-beta-lactamase type 2 (Klebsiella pneumoniae) (UniProt C7C422) (assay: qHTS to identify inhibitors of the New Delhi Metallo-beta-lactamase (NDM): Meropenem screen against the machine-based learning selections.). Conditions: Purified NDM-1, meropenem hydrolysis, absorbance 300 nm; series mostly up to 38.4 µM; activity change, negative = inhibition: at the top concentration.
Metallo-beta-lactamase type 2 (Klebsiella pneumoniae), sequence (C7C422 whole entry, looked up): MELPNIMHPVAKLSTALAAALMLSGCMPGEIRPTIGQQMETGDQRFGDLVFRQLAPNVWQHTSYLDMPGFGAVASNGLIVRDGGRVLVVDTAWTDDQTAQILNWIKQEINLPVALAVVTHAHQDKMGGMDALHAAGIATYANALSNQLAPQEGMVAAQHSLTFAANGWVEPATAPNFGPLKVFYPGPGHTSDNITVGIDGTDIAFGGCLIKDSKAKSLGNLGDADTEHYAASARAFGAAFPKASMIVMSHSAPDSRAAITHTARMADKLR
Excerpt: Assay Submitter (PI): James Inglese Ph.D., Patricia Dranchak Ph.D., Mahesh Aitha Ph.D. Assay Development and Screening Technology Laboratory (ADST) National Center for Advancing Translational Sciences (NCATS), Rockville, MD National Institute of Health (NIH), Bethesda, Maryland The metallo-beta-lactamases (MBL) are a main antibiotic resistance mechanism evolved by bacteria. There is an urgent clinical need for MBL inhibitors to mitigate this growing threat. To support a machine-based learning study, qHTS has been used to experimentally test inhibitors identified by prediction tools.
PROTOCOL TABLE (as described by Inglese et al., 2007) SEQUENCE No. (e.g., 1, 2, 3, etc.); […] (e.g., enzyme, Incubation, Reagent, etc.); VALUE; DESCRIPTION Primary Screen 1; NDM-1; 4 uL of 3 nM enzyme [2 nM final] in 50 mM HEPES (pH 7.0), 1 uM […], 0.01% Tween20; Use BioRaptr to dispense into two sets of Aurora black, clear bottom high base 1536-well plates 2; Compounds; 23 nL; Use Pin Tool (Wako) to transfer DMSO control and library compounds in DMSO 3; Incubate; >30 min 4a; Reagent; 2 uL of 50 uM nitrocefin [16.7 uM final] to one set of assay plates 4b; Reagent; 2 uL of 150 uM meropenem [50 uM final] to second set of assay plates 5a; Incubate; 15 min 5b; Incubate; 30 min 6a; Detector; Absorbance at 485 nm (bandwidth = 5 nm, 25 flashes/well) on Tecan Infinity 6b; Detector; Absorbance at 300 nm (bandwidth = 5 nm, 25 flashes/well) on Tecan Infinity NOTES (numbers refer to sequence above) 1; Column 1 of each plate received assay buffer without enzyme and columns 2-48 received enzyme for a final assay concentration of 2 nM. 2; Control plate contained DMSO in columns 1, 2, 3, and 4. 3; Compound interaction with enzyme. 4; Nitrocefin and meropenem substrates were prepared in the same assay buffer as step 1 for a final assay concentration of 16.7 uM and 50 uM, respectively, and added to all wells across respective sets of assay plates. 5; Default reader settings were applied for absorbance read at 485 nm (nitrocefin) or 300 nm (meropenem), bandwidth = 5 nm, 25 flashes/well. References: Inglese J, Shamu CE, Guy RK. 2007. Reporting data from high-throughput screening of small-molecule libraries. Nat Chem Biol. doi:10.1038/nchembio0807-438 Yasgar A, Shinn P, Jadhav A, Auld D, Michael S, Zheng W, Austin CP, Inglese J, Simeonov A. 2008. Compound Management for Quantitative High-Throughput Screening. J Lab Autom 13:79 - 89. doi:10.1016/j.jala.2007.12.004
Further: % of control where 0% means no effect.

Activity change, negative = inhibition, inactive:
Cc1cc(-c2ccccc2)nc(CN2CC[C@@](O)(C3CCC3)[C@H](C)C2)n1 1.38%
CCOCCN1C(=O)COC[C@@H]1[C@H](O)c1ccc(NC(=O)Cc2ccccc2)cc1 -0.552% [at 57.5 µM]
COCC(=O)N[C@H]1C[C@H]2C(=O)NC[C@@H](CCC(=O)N3CCN(c4ccccn4)CC3)N2C1 5.83%
COc1ccc(OC)c(S(=O)(=O)N2CCCC(Cn3c(C)nc4cccnc43)C2)c1 (stereo not drawn) 0.467%
O[C@@H]1C[C@@H](c2nc(-c3ccc4c(c3)OCO4)no2)N(Cc2cc3ccccc3o2)C1 3.26% [at 57.5 µM]
CC1=C[C@@H](CNC(=O)COCC(=O)O)[C@H](C(C)C)C[C@H]1Cc1nc2ccc(C)cc2[nH]1 41.1% [at 57.5 µM]
NCCn1cc(C(=O)NCCS(=O)(=O)N2CCCC2)nn1 -0.385%
C=CCN1CCN(C(=O)[C@@H]2Cc3c[nH]c4cccc(c34)[C@H](CC(C)C)N2)CC1 4.68% [at 57.5 µM]
COc1ccc(-c2noc([C@@H]3C[C@H](NCc4ccc(N(C)C)cc4)CN3C)n2)cc1 -5.46% [at 57.5 µM]
COc1cc(F)cc(-c2cnc3[nH]cc(CC(=O)NCc4cccnc4)c3c2)c1 1.07% [at 57.5 µM]
Oc1cccc(Nc2cnc3ccc(-c4ccc(F)cc4)nn23)c1 11.4% [at 57.5 µM]
CCc1ccc(-c2nc(C3CC(=O)N(c4ccc(C)cc4)C3)no2)cc1 (stereo not drawn) 1.01%
COc1ccc([C@@H](NC(=O)c2ccc3cccc(F)c3n2)C2CC(O)C2)cn1 (stereo partly drawn) 3%
COc1ccc(Nc2cc3c(cn2)CN(CCc2ccccc2)CCN3)cc1 -0.503% [at 57.5 µM]
COc1ccc(-c2noc([C@@H]3Cc4nc[nH]c4CN3C(=O)Nc3ccc(C)cc3)n2)cc1 7.68% [at 57.5 µM]
CCOC(=O)N1CCN(C(C(=O)O)c2ccc(OC)nc2OC)CC1 (stereo not drawn) 29%
O=C(O)CCC(=O)N1Cc2[nH]cnc2C[C@H]1C(=O)NC1CCCCC1 13% [at 57.5 µM]
CO[C@H]1[C@H](NC(=O)COc2ccccc2)c2ccccc2C12CCNCC2 1.6%
COc1ccc(-c2cc(N3CCCC(NC(=O)c4cccn4C)C3)n[nH]2)cc1 (stereo not drawn) -0.774%
CC1=C[C@@H](CNC(=O)c2cncnc2)[C@H](C(C)C)C[C@H]1CC(=O)N(C)Cc1ccccc1 -0.536% [at 57.5 µM]
CCOCC(=O)N1CCC(N2CC3CC(C2)[C@H]2CCCC(=O)N2C3)CC1 (stereo partly drawn) -2.05%
NC(=O)c1cccc(-c2cc3c(cn2)CN(Cc2ccncc2)CCN3)c1 0.513% [at 57.5 µM]
Cc1ccc(-c2noc([C@@H]3Cc4nc[nH]c4CN3Cc3ccccc3)n2)cc1 51.9% [at 57.5 µM]
Cn1cc(-c2cnc(NC(=O)c3c[nH]c4ccccc34)c3c2CCO3)cn1 6.8% [at 57.5 µM]
O=C(NCCc1ccc(Cl)cc1)c1nc(-c2cc(Cl)cc(Cl)c2)c2ccccn12 0.233%
CCCNC(=O)N(C1CCOCC1)C1CCN(C(=O)Nc2c(F)cccc2F)CC1 -4.65%
O=C(Cc1c[nH]c2ncc(-c3ccsc3)cc12)NCc1cccnc1 -0.817% [at 57.5 µM]
Cc1ccccc1-c1cnc2n[nH]c(-c3ccccc3)c2n1 2.04% [at 76.7 µM]
CC1(COc2cccnc2)COc2ccc(C(=O)Nc3ccc4[nH]ccc4c3)cc2N1 (stereo not drawn) 16.2% [at 57.5 µM]
O=C(NCCc1cnc[nH]1)C1CCN(C2CCCCC2)CC1 0.443%
Cc1ccccc1NC(=O)c1cnc2c(c1)N(Cc1ccccc1)CCC2 4.53% [at 57.5 µM]
C=CCCC(CN1CCCOCC1)Oc1ccc(-c2ccccc2)nn1 (stereo not drawn) -1.94%
COCCc1noc(CN(C)c2cc(C(C)C)nc3ccnn23)n1 -1.68%
CCC(=O)N1CCC(Cc2nc(-c3ccccc3)n[nH]2)CC1 0.766%
Cc1cc(C(=O)N[C@H](C)c2c(-c3ccc(Cl)cc3)noc2C(=O)O)c(C)o1 53.2% [at 57.5 µM]
CC(=O)Nc1ccc(CN2CCC(N3CCCCCC3=O)CC2)cc1 0.422%
CC[C@H]1CN(C(=O)C(C)(C)C)CC[C@H]1CC(=O)NCCSC 1.03% [at 57.5 µM]
O=c1[nH]c(-c2ccc(F)cc2)nc2c1CCN(S(=O)(=O)c1cccs1)C2 1.01%
O=C(O)c1cncc(N2CCC3(CC2)CNC(C(=O)O)C3)n1 (stereo not drawn) 42.7%
COc1cccc(CN2CCOC[C@H](Oc3cccnc3)C2)c1 1.48% [at 57.5 µM]
O=C(O)[C@H]1C[C@@H](C(=O)NCc2ccccn2)CN(CC2CC2)C1 22.1%
O=C(CN1C(=O)NC(c2ccccc2Cl)C2=C1COC2=O)Nc1ccc(F)c(Cl)c1 (stereo not drawn) 2.9%
COc1ccc(CN2CCNc3cnc(Nc4ccccc4)cc3C2)cn1 15% [at 57.5 µM]
Cc1noc([C@@H](C)NC(=O)Nc2cccnc2)c1C(=O)O 49.7% [at 57.5 µM]
O=C(CCn1nnc(-c2ccccc2)n1)N1CCCC2(CCNCC2)CC1 -4.15%
CC(C)CCNC1(Cc2cc(CN3CCOCC3)on2)COC1 8.33% [at 57.5 µM]
Cc1noc([C@@H]2CNC[C@H]2CO)n1 4.3%
O=C(NCc1cccnc1)[C@@H]1C[C@@H](c2ccc(F)cc2)N(Cc2ccccc2)C1 -0.331% [at 57.5 µM]
CC1=C[C@@H](CC#N)[C@H](C(C)C)C[C@H]1CC(=O)NC1CC1 -1.03% [at 76.7 µM]
c1cncc(Nc2cc3c(cn2)CN(Cc2ccc4[nH]ccc4c2)CCN3)c1 1.18% [at 57.5 µM]
COc1ccc(-c2cc(-c3cccc(C(N)=O)c3)cn3cncc23)cc1 29.1% [at 57.5 µM]
NC(=O)Cc1c[nH]c2ncc(-c3ccc(F)cc3)cc12 12.5% [at 76.7 µM]
O=c1c2nc(NCc3ccccc3)ccc2ncn1Cc1ccccn1 18.9% [at 57.5 µM]
CCCS(=O)(=O)N1CCC(Oc2nccnc2N2CCOCC2)C1 (stereo not drawn) 5.44%
CCCCCC(=O)Nc1nc2c(s1)C[C@@H]1[C@](C)(CO)[C@H](O)CC[C@@]1(C)[C@@H]2CC(=O)NCc1ccccc1 0.525%
CC[C@H]1CN(S(=O)(=O)c2c(C)noc2C)CC[C@H]1CC(=O)NCc1ccco1 1.93% [at 57.5 µM]
CC(C)c1noc([C@@H]2C[C@H](NC(=O)Nc3ccc(F)cc3)CN2C)n1 -1.13% [at 57.5 µM]
COCCNC(=O)C[C@@H]1C[C@H]2O[C@H](CNC3CCCCC3)[C@@H](O)[C@H]2O1 0.285% [at 57.5 µM]
O=C(CSc1ccncc1)N1CCN2C(=O)N(Cc3ccccc3)C(=O)[C@H]2C1 27.2% [at 57.5 µM]
OC[C@H]1C[C@@H](NCc2cccc3c2OCO3)[C@H](O)[C@@H]1O 7.96% [at 76.7 µM]
c1ccc(-c2cnc(Nc3ccncc3)c3c2CCO3)cc1 10.6% [at 76.7 µM]
CCC[S+](=O)([O-])N1CCN(C(=O)N2CC3CC(C2)[C@H]2CCCC(=O)N2C3)CC1 (stereo partly drawn) -3.2%
O=C(O)c1cc(-c2cccc(CO)c2)cc(S(=O)(=O)N2CCOCC2)c1 1.88%
